Inconclusive results are not listed. The source made the active and inactive calls. Cut-off read from the data, not from the text of the source, unless noted: active = inhibition above about 80%; inactive = the rest.
Legend:
[1] = viability loss in pontine glioma line – cell-based, SU-DIPG-XVII, MIPE5.0, CellTiter-Glo, qHTS, dose response (AID 1347060; cut-off not given, nearly all actives have AC50 up to about 26 µM); conditions: CellTiter-Glo ATP luminescence
[2] = viability loss in pontine glioma line – cell-based, SU-DIPG-XIII, MIPE4.0, CellTiter-Glo, qHTS, dose response (AID 1347061; cut-off not given, nearly all actives have AC50 up to about 37 µM;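 note: cells exposed to compound for 48 hours before readout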); conditions: CellTiter-Glo ATP luminescence
[3] = viability loss in pontine glioma line – cell-based, JHH-DIPG-1, MIPE4.0, CellTiter-Glo, qHTS, dose response (AID 1347062; cut-off not given, nearly all actives have AC50 up to about 27 µM); conditions: JHH-DIPG-1 viability, CellTiter-Glo ATP luminescence
[4] = viability loss in pontine glioma line – cell-based, SU-DIPG-IV, MIPE4.0, CellTiter-Glo, qHTS, dose response (AID 1347063; cut-off not given, nearly all actives have AC50 up to about 30 µM;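 note: compound exposure lasted 48 hours before the viability readout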); conditions: CellTiter-Glo ATP luminescence
[5] = viability loss in pontine glioma line – cell-based, SU-DIPG-XIII, MIPE5.0, CellTiter-Glo, qHTS, dose response (AID 1347064; cut-off not given, nearly all actives have AC50 up to about 23 µM); conditions: CellTiter-Glo ATP luminescence
[6] = growth inhibition of DIPG cells – cell-based, MIPE4.0 library, CellTiter-Glo luminescence, qHTS (AID 1347066; cut-off not given, nearly all actives have AC50 up to about 30 µM;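 note: cells exposed to compound for 48 hours before readout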); conditions: SU-DIPG-VI viability, CellTiter-Glo ATP luminescence
[7] = JHH-DIPG-1 glioma cell viability, MIPE5.0 library, CellTiter-Glo luminescence, qHTS (AID 1347067; cut-off not given, nearly all actives have AC50 up to about 26 µM;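 note: cells exposed to compound for 48 hours before readout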); conditions: JHH-DIPG-1 glioma viability, CellTiter-Glo ATP luminescence
[8] = growth inhibition of DIPG cells – cell-based, MIPE5.0 library, qHTS (AID 1347068; cut-off not given, nearly all actives have IC50 up to about 30 µM); conditions: SU-DIPG-XXV viability
[9] = growth inhibition, single agent or in combination, cell-based, chromothripsis tumors, cisplatin or BGB combos (AID 1671449); conditions: LFS_MB_P medulloblastoma cells;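 note: cells exposed for 96 hours; 0% = vehicle DMSO and 100% = killing by high DMSO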
[10] = growth inhibition, single agent and combos, cell-based, chromothripsis tumors, cisplatin or BGB combos (AID 1671450); conditions: HDN33 neuroblastoma cells, stronger effect = higher value;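 note: cells exposed to compound for four days; 0% = vehicle DMSO and 100% = cell killing by high DMSO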
[11] = growth inhibition, single agents and combos, ICB984, cell-based, cisplatin or BGB combos, synergistic combos for chromothripsis tumors (AID 1671451; call rule not given here;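 note: cells exposed for 96 hours before readout; 0% = vehicle DMSO and 100% = killing by high DMSO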); conditions: ICB984 medulloblastoma cells, drug combinations, stronger effect = higher value
[12] = growth inhibition, single agents and combos, LFS_MB_1R, cell-based, cisplatin or BGB combos, synergistic combos for chromothripsis tumors (AID 1671452); conditions: LFS_MB_1R medulloblastoma cells, stronger effect = higher value;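 note: cells exposed for 96 hours before readout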
[13] = growth inhibition, single agents and combos, HTB85, cell-based, BGB or cisplatin IC20 combos, synergistic combos for chromothripsis tumors (AID 1671453); conditions: HTB85 osteosarcoma cells, drug combinations, stronger effect = higher value;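 note: cells exposed for 96 hours before readout; 0% = vehicle DMSO and 100% = high DMSO killing control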
[14] = growth inhibition, single agents and combos, CRL2098, cell-based, BGB or cisplatin IC20 combos, synergistic combos for chromothripsis tumors (AID 1671454); conditions: CRL2098 osteosarcoma cells, drug combinations, stronger effect = higher value;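 note: cells exposed for 96 h before readout; 0% = vehicle DMSO and 100% = killing by high DMSO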
[15] = growth inhibition, single agents and combos, HD-MB03, cell-based, BGB or cisplatin IC20 combos, synergistic combos for chromothripsis tumors (AID 1671455; in the data active = inhibition above about 83%;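 note: 0% = vehicle DMSO and 100% = high DMSO as cytotoxic control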); conditions: HD-MB03 medulloblastoma cells, stronger effect = higher value
[16] = growth inhibition, single agents and combos, UWB1.289, cell-based, BGB or cisplatin combos, synergistic combos for chromothripsis tumors (AID 1671456); conditions: UWB1.289 ovarian carcinoma cells, stronger effect = higher value;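 note: cells exposed to compound for four days; 0% = vehicle DMSO and 100% = killing by high DMSO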
[17] = growth inhibition, single agents and combos, LFS_MB_2R, cell-based, cisplatin combos, synergistic combos for chromothripsis tumors (AID 1671457); conditions: LFS_MB_2R medulloblastoma cells, stronger effect = higher value;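 note: cells exposed to compound for four days before readout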
[18] = growth inhibition, MDA-MB-436, cell-based, BGB or cisplatin combos, synergistic combos for chromothripsis tumors (AID 1671458; call rule not given here;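 note: cells exposed for 96 hours; 0% = vehicle DMSO and 100% = killing by high DMSO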); conditions: MDA-MB-436 breast carcinoma growth inhibition, drug combinations, stronger effect = higher value
[19] = UWB1.289_BRCA1 ovarian cancer growth, cell-based, BGB or cisplatin combinations (AID 1671459); conditions: UWB1.289 BRCA1 ovarian carcinoma, drug combinations, stronger effect = higher value
[20] = drug combination toxicity in non-malignant astrocytes – cell-based, BGB or cisplatin IC20 combos, cytotoxicity control for chromothriptic childhood tumor combination screen (AID 1671460); conditions: Human astrocytes, viability inhibition, drug combinations, at 0.5 µM, stronger effect = higher value;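 note: cells exposed to compounds for 96 hours before viability readout; 0% = vehicle and 100% = killing control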
[21] = BT084 cell growth, single and combined drugs, ICGC_MB145, cisplatin and BGB IC40 combos (AID 1671461); conditions: BT084 medulloblastoma cells, drug combinations, stronger effect = higher value;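 note: cells exposed to drugs for 96 hours; 0% = vehicle DMSO and 100% = high DMSO full killing control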
[22] = RCMB18 cell growth, single agent and combined, cisplatin and BGB IC40 combos (AID 1671462); conditions: RCMB18 medulloblastoma cells, stronger effect = higher value;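 note: cells exposed to compound for four days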
[23] = CRL1545 cell growth, single agent and combined, cisplatin and BGB IC20 combos (AID 1671464); conditions: CRL1545 osteosarcoma cells, stronger effect = higher value;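 note: cells exposed to compound for 96 hours before readout; 0% = vehicle DMSO and 100% = high DMSO killing control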
[24] = measured here: combination with BGB IC40, at 0.05 µM
[25] = measured here: with BGB IC20 combination, at 0.5 µM
[26] = measured here: with cisplatin IC20 combination, at 0.5 µM
[27] = measured here: combination with cisplatin, at 0.5 µM
[28] = measured here: combination with cisplatin, at 5 µM

CN(C)NC(=O)CCC(=O)O
outcome [1]: inactive
outcome [2]: inactive
outcome [3]: inactive
outcome [4]: inactive
outcome [5]: inactive
outcome [6]: inactive
outcome [7]: inactive
outcome [8]: inactive
inhibition ([9]; at 0.5 µM, stronger effect = higher value): -0.95% (inactive)
inhibition ([9]; measured here: combination with BGB IC20, at 0.005 µM): -31%
inhibition ([9]; measured here: combination with BGB IC40, at 0.005 µM): -30.2%
inhibition [9, 24]: -24.7%
inhibition ([9]; measured here: combination with cisplatin, at 0.5 µM, stronger effect = higher value): 2.21%
inhibition ([9]; measured here: combination with cisplatin, at 5 µM, stronger effect = higher value): -34.9%
inhibition ([10]; BGB combo, at 5 µM): -23.5%
inhibition ([10]; at 0.5 µM): -21.4% (inactive)
inhibition ([10]; cisplatin combo, at 5 µM): -14%
inhibition [10, 25]: -37.1%
inhibition [10, 26]: -10.8%
inhibition ([10]; single agent, at 5 µM): -11.1%
inhibition ([11]; BGB IC20 combo, at 0.005 µM): -38.4%
inhibition ([11]; BGB IC40 combo, at 0.005 µM): -26.9%
inhibition ([11]; BGB IC40 combo, at 0.05 µM): -23.3%
inhibition ([11]; at 0.5 µM): -22.7% (inactive)
inhibition ([11]; cisplatin combo, at 0.05 µM): -27.8%
inhibition ([11]; cisplatin combo, at 0.5 µM): -26.2%
inhibition ([11]; cisplatin combo, at 5 µM): -3.89%
inhibition ([11]; measured here: 5 uM single agent, at 5 µM): -1.92%
inhibition ([12]; at 0.5 µM): -2.69% (inactive)
inhibition [12, 24]: -23.8%
inhibition [12, 27]: 18.7%
inhibition [12, 28]: -7.99%
inhibition ([13]; at 0.5 µM): -8.01% (inactive)
inhibition ([13]; measured here: with BGB IC20, at 0.5 µM): -17.1%
inhibition ([13]; measured here: with BGB IC20, at 5 µM): -18.2%
inhibition ([13]; measured here: with cisplatin IC20, at 0.5 µM): 10.6%
inhibition ([13]; measured here: with cisplatin IC20, at 5 µM): -1.55%
inhibition ([13]; single agent, at 5 µM): -16.5%
inhibition ([14]; at 0.5 µM): -47.3% (inactive)
inhibition ([14]; measured here: combination with BGB at IC20, at 0.5 µM): -35.5%
inhibition ([14]; measured here: combination with cisplatin at IC20, at 0.5 µM): -70.4%
inhibition ([15]; at 0.5 µM): -8.93% (inactive)
inhibition ([15]; measured here: combo with BGB at IC20, at 0.5 µM): -16.7%
inhibition ([15]; measured here: combo with cisplatin at IC20, at 0.5 µM): -5.27%
inhibition ([16]; at 0.5 µM): -6.42% (inactive)
inhibition ([16]; measured here: inhibition with BGB combination, at 0.05 µM): -16.9%
inhibition ([16]; measured here: inhibition with cisplatin combination, at 0.05 µM): -15.9%
inhibition ([17]; at 0.5 µM): -22.3% (inactive)
inhibition [17, 27]: -20.6%
inhibition [17, 28]: -15.1%
inhibition ([18]; at 0.5 µM): -23% (inactive)
inhibition ([18]; measured here: BGB combination, at 0.5 µM): -22.6%
inhibition ([18]; measured here: BGB combination, at 5 µM): -35.6%
inhibition ([18]; measured here: cisplatin combination, at 0.5 µM): -26.7%
inhibition ([18]; measured here: cisplatin combination, at 5 µM): -43.4%
inhibition ([19]; BGB combination, concentration series, at 5 µM): -16%
inhibition ([19]; at 0.5 µM): -15.1% (inactive)
inhibition ([19]; cisplatin combination, concentration series, at 5 µM): -31.4%
inhibition [20]: -16.7% (inactive)
inhibition ([20]; measured here: combo with BGB IC20): -24.5%
inhibition ([20]; measured here: combo with cisplatin IC20): -4.55%
inhibition ([21]; at 0.5 µM): -3.48% (inactive)
inhibition ([21]; cisplatin combination, at 0.5 µM): -21.4%
inhibition ([21]; cisplatin combination, at 5 µM): -13.9%
inhibition ([21]; measured here: BGB IC40 combination 0.05 uM, at 0.05 µM): -20.2%
inhibition ([21]; single agent, at 5 µM): -16.7%
inhibition ([22]; at 0.5 µM): -11.5% (inactive)
inhibition ([22]; cisplatin combo, at 5 µM): 1.98%
inhibition ([22]; measured here: BGB IC40 combination, at 0.05 µM): -3.93%
inhibition [22, 27]: 15.6%
inhibition ([22]; single agent, at 5 µM): -10.2%
inhibition ([23]; at 0.5 µM): -22.5% (inactive)
inhibition [23, 25]: -20%
inhibition [23, 26]: -25.8%
inhibition ([23]; single agent, at 0.05 µM): -6.7%
inhibition ([23]; single agent, at 5 µM): -28%
